Reference: PubChem BioAssay (Tox21)
Records with an inconclusive call do not appear. Entries that show only a call come without a potency. Calls of active or inactive are those of the source. Calls follow the shape of the dose curve; as a rule, active = well fitted curve in the direction sought with a large enough effect in the repeat runs; inconclusive = weak or mixed curves; inactive = no such curve, though single readings can be large; an effect the other way counts as inactive or inconclusive.

Legend:
[1] = biological target: Cytochrome P450 2D6 (Homo sapiens) (UniProt P10635); test: Cytochrome P450 Family 2 Subfamily D Member 6 (CYP2D6) small molecule antagonists: luciferase reporter qHTS assay (AID 1671196); conditions: P450-Glo CYP2D6 enzyme assay, luciferin luminescence, 1 h; series mostly up to 115 µM; also: nearly all actives have a fitted effect of over 50% in size
In short: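 Luminescence (RLU), read 20 min after detection reagent, indicated CYP2D6 conversion of proluciferin to luciferin during a 1 h NADPH-dependent reaction at room temperature.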

[2] = biological target: Cytochrome P450 2C19 (Homo sapiens) (UniProt P33261); test: Cytochrome P450 Family 2 Subfamily C Member 19 (CYP2C19) small molecule antagonists: luciferase reporter qHTS assay (AID 1671197); conditions: P450-Glo CYP2C19 enzyme, luciferin luminescence, 1 h; series mostly up to 52.9 µM; also: nearly all actives have a fitted effect of over 65% in size
In short: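 Relative luminescence units recorded 20 min after the detection reagent stopped a 1 h, 37C CYP2C19 reaction on proluciferin substrate, which was started by NADPH regeneration following 10 min room-temperature compound preincubation; ketoconazole positive control.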

[3] = biological target: Cytochrome P450 1A2 (Homo sapiens) (UniProt P05177); test: Cytochrome P450 Family 1 Subfamily A Member 2 (CYP1A2) small molecule antagonists: luciferase reporter qHTS assay (AID 1671199); conditions: P450-Glo CYP1A2 enzyme, luciferin luminescence, 1 h; series mostly up to 53 µM; also: nearly all actives have a fitted effect of over 50% in size
In short: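 CYP1A2 turnover of a luminogenic substrate was quantified after 1 h with NADPH regeneration at room temperature. Furafylline served as positive control.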

[4] = biological target: Voltage-gated inwardly rectifying potassium channel KCNH2 (Homo sapiens) (UniProt Q12809); test: Human Ether-a-go-go-Related Gene (hERG) channel small molecule antagonists: fluorescence cell-based qHTS assay (AID 1671200); conditions: hERG-U2OS cells, FluxOR thallium flux fluorescence; series mostly up to 76.8 µM; also: nearly all actives have a fitted effect of over 50% in size
In short: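 In this thallium-flux screen, overnight-cultured U2OS cells bearing the channel are dye-loaded in darkness for an hour, rested 10 min at room temperature, and then monitored kinetically at 480/540 nm for two minutes post-stimulus.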

[5] = biological target: Cytochrome P450 3A4 (Homo sapiens) (UniProt P08684); test: Cytochrome P450 Family 3 Subfamily A Member 4 (CYP3A4) small molecule antagonists: luciferase reporter qHTS assay (AID 1671201); conditions: P450-Glo CYP3A4 enzyme, luciferin luminescence, 1 h; series mostly up to 115 µM; also: nearly all actives have a fitted effect of over 50% in size
In short: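 CYP3A4 activity was followed with a P450-Glo proluciferin substrate. Test compounds in DMSO were preincubated 10 min; NADPH regeneration then ran 1 h, and light output was read 20 min after detection reagent.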

[6] = biological target: Cytochrome P450 2C9 (Homo sapiens) (UniProt P11712); test: Cytochrome P450 Family 2 Subfamily C Member 9 (CYP2C9) small molecule antagonists: luciferase reporter qHTS assay (AID 1671198); conditions: P450-Glo CYP2C9 enzyme assay, luciferin luminescence; series mostly up to 115 µM; also: nearly all actives have a fitted effect of over 50% in size
In short: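 Enzyme-substrate mix preincubated with compound 10 min at room temperature; reaction started with NADPH regeneration solution, 1 h 37C. Luminescent luciferin product read after 20 min detection reagent.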
Potency is read from the fitted curve at half-maximal effect.

Sequence of Cytochrome P450 1A2 (Homo sapiens) (P05177 whole entry, looked up): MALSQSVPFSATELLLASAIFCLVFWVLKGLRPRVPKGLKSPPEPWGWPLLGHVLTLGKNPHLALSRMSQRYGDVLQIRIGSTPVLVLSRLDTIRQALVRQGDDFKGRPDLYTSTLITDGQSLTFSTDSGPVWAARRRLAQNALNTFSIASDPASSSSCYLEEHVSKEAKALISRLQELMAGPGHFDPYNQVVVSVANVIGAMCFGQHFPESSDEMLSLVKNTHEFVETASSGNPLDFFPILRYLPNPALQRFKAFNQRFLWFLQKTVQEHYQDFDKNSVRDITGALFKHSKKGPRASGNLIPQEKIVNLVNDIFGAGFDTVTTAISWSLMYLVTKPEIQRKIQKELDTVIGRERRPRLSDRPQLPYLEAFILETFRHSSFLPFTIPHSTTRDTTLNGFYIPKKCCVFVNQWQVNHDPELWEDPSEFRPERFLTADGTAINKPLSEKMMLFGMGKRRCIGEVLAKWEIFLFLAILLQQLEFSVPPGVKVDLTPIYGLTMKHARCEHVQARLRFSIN
Sequence of Cytochrome P450 2C19 (Homo sapiens) (P33261 whole entry, looked up): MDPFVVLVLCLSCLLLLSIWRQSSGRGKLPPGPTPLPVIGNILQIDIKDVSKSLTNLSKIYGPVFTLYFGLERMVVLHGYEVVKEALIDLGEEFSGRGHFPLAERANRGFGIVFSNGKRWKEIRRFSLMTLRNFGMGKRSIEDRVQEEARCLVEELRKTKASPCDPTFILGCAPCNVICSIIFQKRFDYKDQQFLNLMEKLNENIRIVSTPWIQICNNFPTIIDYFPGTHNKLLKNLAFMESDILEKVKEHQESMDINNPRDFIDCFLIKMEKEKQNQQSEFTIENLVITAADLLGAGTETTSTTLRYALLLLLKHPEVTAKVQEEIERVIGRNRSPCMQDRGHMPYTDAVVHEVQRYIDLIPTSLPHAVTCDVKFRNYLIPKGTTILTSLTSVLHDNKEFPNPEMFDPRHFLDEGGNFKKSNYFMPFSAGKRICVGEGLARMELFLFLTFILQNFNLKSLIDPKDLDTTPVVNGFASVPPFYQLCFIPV
Sequence of Cytochrome P450 2D6 (Homo sapiens) (P10635 whole entry, looked up): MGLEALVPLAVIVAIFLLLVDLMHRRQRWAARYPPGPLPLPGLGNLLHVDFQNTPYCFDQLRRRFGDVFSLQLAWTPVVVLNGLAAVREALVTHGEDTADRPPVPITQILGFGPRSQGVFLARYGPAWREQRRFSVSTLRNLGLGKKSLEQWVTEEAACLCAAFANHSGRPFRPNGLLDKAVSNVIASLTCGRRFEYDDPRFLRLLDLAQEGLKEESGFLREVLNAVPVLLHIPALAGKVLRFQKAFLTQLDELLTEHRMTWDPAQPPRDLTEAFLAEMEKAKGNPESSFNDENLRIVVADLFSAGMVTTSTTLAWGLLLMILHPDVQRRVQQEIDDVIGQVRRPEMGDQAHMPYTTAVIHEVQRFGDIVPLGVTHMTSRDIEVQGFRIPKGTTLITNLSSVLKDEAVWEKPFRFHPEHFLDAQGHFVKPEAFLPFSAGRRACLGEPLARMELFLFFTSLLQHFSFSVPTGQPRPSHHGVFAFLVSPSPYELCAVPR
Sequence of Cytochrome P450 3A4 (Homo sapiens) (P08684 whole entry, looked up): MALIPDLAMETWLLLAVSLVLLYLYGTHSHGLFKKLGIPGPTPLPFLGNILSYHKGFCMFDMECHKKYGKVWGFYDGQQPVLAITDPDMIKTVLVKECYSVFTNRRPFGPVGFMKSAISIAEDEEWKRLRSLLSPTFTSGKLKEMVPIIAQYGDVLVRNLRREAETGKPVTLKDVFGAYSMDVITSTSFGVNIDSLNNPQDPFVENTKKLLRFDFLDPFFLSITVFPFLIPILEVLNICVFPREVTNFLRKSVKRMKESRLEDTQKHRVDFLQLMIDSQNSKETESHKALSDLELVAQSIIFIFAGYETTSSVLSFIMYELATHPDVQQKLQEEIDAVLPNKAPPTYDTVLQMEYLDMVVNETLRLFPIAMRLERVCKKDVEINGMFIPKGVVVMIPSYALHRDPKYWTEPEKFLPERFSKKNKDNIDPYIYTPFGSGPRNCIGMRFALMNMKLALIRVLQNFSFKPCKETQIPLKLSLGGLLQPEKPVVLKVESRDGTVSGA
Sequence of Voltage-gated inwardly rectifying potassium channel KCNH2 (Homo sapiens) (Q12809 whole entry, looked up): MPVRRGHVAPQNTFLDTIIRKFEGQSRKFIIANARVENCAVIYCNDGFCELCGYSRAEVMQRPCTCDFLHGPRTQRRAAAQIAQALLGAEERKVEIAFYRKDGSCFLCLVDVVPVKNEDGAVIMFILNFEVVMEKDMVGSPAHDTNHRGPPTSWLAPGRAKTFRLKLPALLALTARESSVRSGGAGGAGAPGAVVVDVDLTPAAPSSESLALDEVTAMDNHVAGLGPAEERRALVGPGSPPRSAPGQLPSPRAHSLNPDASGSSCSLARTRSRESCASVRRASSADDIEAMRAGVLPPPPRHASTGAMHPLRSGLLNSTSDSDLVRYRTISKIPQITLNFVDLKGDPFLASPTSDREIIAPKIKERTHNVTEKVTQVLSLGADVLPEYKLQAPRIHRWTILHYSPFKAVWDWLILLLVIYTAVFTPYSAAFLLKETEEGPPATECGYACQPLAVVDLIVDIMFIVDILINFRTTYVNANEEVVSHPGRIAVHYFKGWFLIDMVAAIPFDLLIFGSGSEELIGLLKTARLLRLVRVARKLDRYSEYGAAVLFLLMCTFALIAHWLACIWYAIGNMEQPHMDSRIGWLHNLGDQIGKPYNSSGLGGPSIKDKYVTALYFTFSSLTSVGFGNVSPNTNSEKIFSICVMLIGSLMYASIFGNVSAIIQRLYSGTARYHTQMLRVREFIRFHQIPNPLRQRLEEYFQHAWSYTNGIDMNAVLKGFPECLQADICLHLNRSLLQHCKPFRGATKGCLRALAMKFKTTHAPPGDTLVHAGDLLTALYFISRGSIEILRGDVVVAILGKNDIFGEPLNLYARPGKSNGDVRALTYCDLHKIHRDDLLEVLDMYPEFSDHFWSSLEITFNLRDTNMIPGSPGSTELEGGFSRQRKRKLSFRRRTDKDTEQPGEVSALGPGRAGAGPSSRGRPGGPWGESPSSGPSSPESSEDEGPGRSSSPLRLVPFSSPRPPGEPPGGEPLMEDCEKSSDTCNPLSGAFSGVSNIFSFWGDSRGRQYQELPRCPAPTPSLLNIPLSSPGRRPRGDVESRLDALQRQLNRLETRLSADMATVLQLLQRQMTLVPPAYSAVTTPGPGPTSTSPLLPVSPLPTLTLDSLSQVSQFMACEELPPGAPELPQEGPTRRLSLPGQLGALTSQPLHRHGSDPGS
Sequence of Cytochrome P450 2C9 (Homo sapiens) (P11712 whole entry, looked up): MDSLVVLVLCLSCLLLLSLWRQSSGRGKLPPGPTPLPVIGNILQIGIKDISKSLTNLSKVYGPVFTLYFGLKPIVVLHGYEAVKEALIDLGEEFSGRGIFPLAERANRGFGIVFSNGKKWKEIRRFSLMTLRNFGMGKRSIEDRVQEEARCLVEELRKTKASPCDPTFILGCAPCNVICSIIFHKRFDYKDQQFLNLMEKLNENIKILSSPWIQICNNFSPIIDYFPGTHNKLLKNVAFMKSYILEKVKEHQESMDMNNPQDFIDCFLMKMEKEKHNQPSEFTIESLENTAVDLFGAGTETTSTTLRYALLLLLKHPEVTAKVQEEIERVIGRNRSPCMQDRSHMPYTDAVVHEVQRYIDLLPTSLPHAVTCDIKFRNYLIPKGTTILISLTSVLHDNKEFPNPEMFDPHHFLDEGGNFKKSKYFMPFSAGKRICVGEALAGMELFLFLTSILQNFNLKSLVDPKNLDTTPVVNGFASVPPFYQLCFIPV

| SMILES | Potency [1] | Potency [2] | Potency [3] | Potency [4] | Potency [5] | Potency [6] |
| --- | --- | --- | --- | --- | --- | --- |
| C[C@@]12CCC[C@H]1[C@@H]1CC[C@H]3C[C@@H](O)CC[C@]3(C)[C@H]1CC2 | inactive | 7.76 µM (active) | inactive | inactive |  |  |
| CC(C)C[C@H](NC(=O)[C@H](CCc1ccccc1)NC(=O)CN1CCOCC1)C(=O)N[C@@H](Cc1ccccc1)C(=O)N[C@@H](CC(C)C)C(=O)[C@@]1(C)CO1 | inactive | inactive | inactive | inactive |  |  |
| Cc1c(C)c2c(c(C)c1OC(=O)CCC(=O)OCCO)CC[C@@](C)(CCC[C@H](C)CCC[C@H](C)CCCC(C)C)O2 | inactive | inactive |  | inactive |  |  |
| COC(=O)[C@H]1[C@H]2C[C@@H]3c4[nH]c5cc(OC)ccc5c4CCN3C[C@H]2C[C@@H](OC(=O)/C=C/c2ccc(O)c(OC)c2)[C@@H]1OC | inactive | inactive | inactive | 0.848 µM (active) |  |  |
| CC(C)=CCC1C(=O)N(c2ccccc2)N(c2ccccc2)C1=O | inactive | 27.5 µM (active) |  | inactive |  |  |
| Cc1cccc(N(C)C(=S)Oc2ccc3c(c2)CCC3)c1 | inactive | 1.74 µM (active) | 10.2 µM (active) | inactive | inactive |  |
| Oc1cccc(Nc2ccccc2)c1 | 37.1 µM (active) | 13.2 µM (active) |  | inactive | 29.5 µM (active) |  |
| CCCCCCCC/C=C\CCCCCCCCO | inactive | inactive | 28.2 µM (active) | inactive | inactive |  |
| c1ccc(C[n+]2cccc3ccccc32)cc1 | 3.17 µM (active) | 39.9 µM (active) |  | inactive | inactive |  |
| O=C1NC(=O)c2cc([N+](=O)[O-])ccc21 | 63.8 µM (active) | 71.6 µM (active) | 28.5 µM (active) | inactive | 32 µM (active) |  |
| CCCCN(CCCC)C(C(N)=O)c1ccc(OC)cc1 (centres undefined) | 0.977 µM (active) | 15.5 µM (active) |  | inactive |  |  |
| C=C(C)C(=O)OCCOCCOC(=O)C(=C)C | inactive | 8.94 µM (active) |  | inactive | inactive |  |
| CN1C(=O)OC(C)(C)C1=O | inactive | inactive |  | inactive | inactive |  |
| CC1=C(CC=O)C(C)(C)CCC1 | inactive | inactive | inactive | inactive | 31.7 µM (active) |  |
| CC(=O)Oc1ccc([N+](=O)[O-])cc1CCl | inactive | inactive | inactive | inactive |  |  |
| CS(=O)(=O)c1ccc(-c2cn3ccccc3n2)cc1 | 27.5 µM (active) | 24.5 µM (active) | 0.456 µM (active) | inactive | inactive |  |
| CC(=O)[C@H]1[C@H](C#N)C[C@H]2[C@@H]3CC=C4C[C@@H](O)CC[C@]4(C)[C@H]3CC[C@@]21C | inactive | inactive |  | inactive |  |  |

| SMILES | Potency [1] | Potency [2] | Potency [3] | Potency [4] | Potency [5] | Potency [6] |
| --- | --- | --- | --- | --- | --- | --- |
| CCOC(C)=O | inactive |  | inactive | inactive |  | inactive |
| C(=C\c1ccccc1)/c1ccccc1 | inactive | 44.4 µM (active) | 4.99 µM (active) | inactive |  |  |
| O=C(/C=C/c1ccc(O)c(O)c1)O[C@@H]1C[C@@](OC(=O)/C=C/c2ccc(O)c(O)c2)(C(=O)O)C[C@@H](O)[C@@H]1O | inactive | 12.3 µM (active) | 27.5 µM (active) | inactive | inactive |  |
| C=Cc1ccc(S(=O)(=O)O)cc1 | inactive | inactive | 71 µM (active) | inactive |  |  |
| O=C(O)CCc1nc(-c2ccccc2)c(-c2ccccc2)o1 | inactive | inactive |  | inactive | inactive |  |
| c1ccc2sc(SN(C3CCCCC3)C3CCCCC3)nc2c1 | 1.25 µM (active) | 7.87 µM (active) |  | inactive |  |  |
| O=Cc1c2ccccc2c(Cl)c2ccccc12 | inactive | inactive | 1.38 µM (active) | inactive | inactive |  |
| Brc1cc(Br)c(Oc2cc(Br)c(Br)cc2Br)cc1Br | inactive | 13.8 µM (active) | inactive | inactive |  |  |
| CC1=Nc2ccc3ccccc3c2C1(C)C | 35.6 µM (active) | 8.94 µM (active) | 20 µM (active) | inactive | inactive |  |
| CCOC(=O)c1ccc(I)cc1 | inactive | 80.4 µM (active) | 10.1 µM (active) | inactive |  |  |
| Cc1cc(O)ccc1O | inactive | 25.5 µM (active) | inactive | inactive |  |  |
| Brc1cc2ccccc2c2ccccc12 | inactive | 40.2 µM (active) | 0.32 µM (active) | inactive |  |  |
| CN(C(=O)CN(CCO)CC(=O)N(C)C(C)(C)Cc1ccccc1)C(C)(C)Cc1ccccc1 | 4.36 µM (active) |  | inactive | inactive |  | 30.9 µM (active) |
| CN1CC(=O)N2[C@H](c3ccc4c(c3)OCO4)c3[nH]c4ccccc4c3C[C@@H]2C1=O | inactive | inactive |  | inactive |  |  |
| Cc1ccccc1N=C(N)Nc1ccccc1C | 0.0156 µM (active) | inactive | inactive | inactive |  |  |
| O=C1Cc2cc(Cl)ccc2N1 | inactive |  |  | inactive | inactive | 17.4 µM (active) |
| c1csc(SSc2cccs2)c1 |  | 5.03 µM (active) | 31.7 µM (active) | inactive | inactive | 5.03 µM (active) |
